Drawing on PubChem BioAssay, this text covers z-score for eleven compounds.

SMILES strings stand for the structures.

This experiment in a line: RPMI8226 myeloma cell viability, profiling panel, resazurin fluorescence, basal, 24 h, PK04 Diversity Set (AID 1180).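 Also: RPMI8826 multiple myeloma cell line at 5000 cells per well; test concentration not given here.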 Particulars: higher = more signal.
For `COc1cc2c(cc1O)C(c1cccs1)N(Cc1sc3ccccc3c1Cl)CC2` (stereo unspecified), the z-score was -0.94.

`CC(C)(C)OC(=O)CC[C@]12N=C(c3ccc(OCCCO)cc3)O[C@H]1c1ccccc1N(Cc1ccccc1)C2=O` yielded a z-score of -1.55.

`O=C1C2C=CC(C(O)c3ccc(I)cc3)N(Nc3ccccc3)C2C(=O)N1c1ccccc1` (stereo unspecified) showed a z-score of -0.312.

With `C=CCN1C(=O)[C@@]2(O[C@@H](CCO)[C@H]([Si](C)(C)c3ccc(OC)cc3)[C@H]2C)c2cc(N3CCOC3=O)ccc21`, the z-score is -6.2.

As to `CCOC(=O)C1=C[C@@H](C(C)(C)C)N(S(=O)(=O)c2ccc(C)cc2)[C@H]1c1cccc(Cl)c1`, the z-score is -3.41.

Compound `CO[C@H]1O[C@H](CO)[C@@H](OC(=O)Nc2cccc(F)c2)[C@H](OC(=O)Nc2ccccc2-c2ccccc2)[C@H]1OC(=O)Nc1ccccc1-c1ccccc1` showed a z-score of -4.87.

The compound `COCC(=C=CC[C@@H](O)c1ccc(OCCO)cc1)CCO` yielded a z-score of 2.08.

As to `C=CCC(OC(C)=O)[C@@H]1[C@@H](N(Cc2ccc(-c3cccc(C(F)(F)F)c3)o2)C(=O)Cc2ccc(OC)cc2)c2cc(OCCCO)ccc2N1C(=O)Cc1ccc2ccccc2c1` (stereo partly specified), the z-score was -0.224.

Consider `CN1C(=O)[C@@H]2[C@@H](CC(COc3ccccc3)=C([C@H](O)CCc3ccccc3)[C@@H]2CO)C1=O`, for which the z-score came to 0.685.

`COc1cc(NN2C(C(O)C3CCCCC3)C=CC3C(=O)N(C)C(=O)C32)cc(OC)c1OC` (stereo unspecified): the z-score was -1.35.

`C=CCC(OC(C)=O)[C@@H]1[C@@H](N(Cc2cccc3ccccc23)C(=O)c2ccc(-c3ccccc3)cc2)c2cc(OCCCO)ccc2N1C(=O)c1ccc(-c2ccccc2)cc1` (stereo partly specified) gave a z-score of 0.0263.
